PAFAH1B2 inh – inhibitors of human PAFAH1B2; recombinant PAFAH1B2, FP-rhodamine activity probe, fluorescence polarization; 340,000 tested, 1.2% active; AID 492953; P68402; inhibition, % at 3.39 µM;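 active means inhibition above the mean of all tested compounds plus 3 SD, cut at about 24% in these data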;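 further: 0% = enzyme with DMSO and 100% = wells lacking PAFAH1B2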
Target sequence (P68402 whole entry, looked up): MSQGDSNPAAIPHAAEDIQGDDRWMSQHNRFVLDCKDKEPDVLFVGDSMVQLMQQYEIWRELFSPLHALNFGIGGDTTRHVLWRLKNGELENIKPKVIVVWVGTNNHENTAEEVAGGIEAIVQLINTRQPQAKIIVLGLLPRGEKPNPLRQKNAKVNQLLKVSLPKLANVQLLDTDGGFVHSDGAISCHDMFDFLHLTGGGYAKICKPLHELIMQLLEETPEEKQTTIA
rCAG binder – binds r(CAG) RNA repeats. r(CAG) RNA repeat, TO-PRO-1 dye displacement fluorescence. inhibition, % at 3 µM. 370,000 tested, 1.3% active. AID 651821;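 active means inhibition above the plate cutoff, the mean of all test compounds on that plate plus 3 SD, cut at about 35% in these data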;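 further: 0% = DMSO alone and 100% = 100 µM mitoxantrone as full dye displacement; higher means more dye released from RNA so lower well fluorescence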
EBNA-1 inh – blocks EBNA-1 binding to DNA; EBNA-1 DNA binding, fluorescence polarization; 300,000 tested, 0.34% active; inhibition, % at 14.8 µM; in the data active means inhibition above about 28%
PAFAH1B3 FP inh – PAFAH1B3 (human) inhibition. Q15102. recombinant PAFAH1B3, FP-rhodamine probe, fluorescence polarization. inhibition, % at 3.39 µM. 340,000 tested, 0.28% active;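 active means inhibition above the screen-wide average of all tested compounds plus 3 SD, cut at about 25% in these data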;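 further: 0% = enzyme with DMSO only and 100% = wells lacking PAFAH1B3 protein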
PAFAH2 FP inh – PAFAH2 (human) inhibition | AID 492956 | 340,000 tested, 0.99% active | Q99487 | inhibition, % at 3.39 µM | recombinant PAFAH2, FP-rhodamine activity probe, fluorescence polarization;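 active means inhibition above the mean over all tested compounds plus 3 SD, cut at about 30% in these data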;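 further: inhibitors block probe labeling of enzyme so polarization drops; 0% = enzyme with DMSO and 100% = wells lacking PAFAH2 protein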
ZTA counter – blocks Epstein-Barr virus ZTA, an EBNA-1 counter-screen; 320,000 tested, 0.15% active; AID 2234; ZTA-DNA binding, fluorescence polarization; inhibition, % at 11 µM; P03206; in the data active means inhibition above about 33%
Target sequence (P03206 whole entry, looked up): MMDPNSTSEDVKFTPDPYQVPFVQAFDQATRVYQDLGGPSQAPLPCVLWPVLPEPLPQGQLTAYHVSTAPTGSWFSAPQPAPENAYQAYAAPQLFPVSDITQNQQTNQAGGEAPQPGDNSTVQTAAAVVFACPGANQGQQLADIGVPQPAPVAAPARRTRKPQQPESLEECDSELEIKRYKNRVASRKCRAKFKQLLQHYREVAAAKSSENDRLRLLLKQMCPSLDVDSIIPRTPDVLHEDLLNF
rCAG bind conf – r(CAG) RNA repeat binding, confirmation; shares compounds with rCAG binder; TO-PRO-1 dye displacement fluorescence; inhibition, % at 3 µM; 4,300 tested, 70% active; AID 652065;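 active means inhibition above a per-plate cutoff, the mean inhibition of sample wells plus 3 SD, cut at about 35% in these data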;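 further: loss of TO-PRO-1 fluorescence as compound displaces dye from 1x1 AA loop RNA; 0% = DMSO only wells and 100% = 100 µM mitoxantrone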
DNA CAG counter – counter-screen for rCAG RNA binders: DNA CAG dye complex inhibitors; shares compounds with rCAG binder; d(CAG) DNA oligo TO-PRO-1 dye displacement, fluorescence; inhibition, % at 3 µM; 4,300 tested, 94% active; AID 652068;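 active means inhibition above its plate's cutoff, the mean test-well inhibition plus 3 SD, cut at about 4.8% in these data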;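 further: 0% = DNA dye mix with DMSO and 100% = 100 µM mitoxantrone; hits displace the dye from DNA and so lower well fluorescence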
dCAG dye DR – disrupts DNA CAG TO-PRO-1 complex in dose response; shares compounds with rCAG binder; DNA CAG/GTC duplex TO-PRO-1 dye displacement fluorescence; IC50, µM; 250 tested, 20% active; in the data active means IC50 below about 10 µM
* hit, by the source's call; i = inactive; nt = no result shown. This is a sample that favours compounds with a hit; in the whole collection about 2.9% have one here.

SMILES	PAFAH1B2 inh	rCAG binder	EBNA-1 inh	PAFAH1B3 FP inh	PAFAH2 FP inh	ZTA counter	rCAG bind conf	DNA CAG counter	others
CN(CCO)c1cccc2c1S(=O)(=O)N[C@H](Cc1ccccc1)CO2	nt	-1	nt	nt	nt	nt	nt	nt
CCc1cc(C(=O)O)c(NC(=O)c2cc(OC)c(OC)c(OC)c2)s1	6	38*	-5	8	1	3	20	3
CCOc1cc(C(=O)OC(C)C(=O)Nc2ncc(Cl)cc2Cl)ccc1OCC(=O)N1CCOCC1 (stereo not drawn)	2	0	8	5	11	-9	nt	nt
Cc1ccccc1CSc1nnc(NC(=O)C2COc3ccccc3O2)s1 (stereo not drawn)	5	24	-7	1	6	-12	nt	nt
FC(F)(F)c1ccc(Cl)c(CN2CCN(c3ncc(Cc4ccccc4)cn3)CC2)c1	nt	5	nt	nt	nt	nt	nt	nt
CCCCNC(=O)C[C@H]1C[C@@]2(C(=O)OC)C(=C[C@H](C(C)C)O[C@@H]2C2CC2)N(CCC2=CCCCC2)C1=O	nt	-3	nt	nt	nt	nt	nt	nt
CCn1c(COc2ccc3ccccc3c2C)nnc1SCC(=O)Nc1cccc(C(=O)O)c1	4	68*	-8	-2	4	7	60*	27*
COc1ccc(-c2nnc(Nc3nc4c(OC)cccc4s3)o2)cc1	9	27	-13	10	10	1	nt	nt
CCCCC#Cc1ccccc1COC[B-](F)(F)F	nt	9	nt	nt	nt	nt	nt	nt
COC(=O)c1cc2c(c3c4cc(C)ccc4n(S(=O)(=O)c4ccc(C)cc4)c13)C(=O)N(C)C2	nt	10	nt	nt	nt	nt	nt	nt
C=CC[C@]1(O)C(=O)N(c2ccccc2)c2ccccc21	nt	0	nt	nt	nt	nt	nt	nt
O=C(Nc1ccc(Cl)c(Cl)c1)Nc1ccccc1C(=O)O	-2	61*	10	-8	4	-29	51*	11*	dCAG dye DR=>30
COc1ccc(-n2c(SCC(=O)Nc3ccc(S(=O)(=O)Nc4nccs4)cc3)nnc2-c2ccco2)cc1	nt	74*	nt	nt	nt	nt	69*	30*
O=C(NC1CCCCN(Cc2cccc(C(F)(F)F)c2)C1=O)c1cccc([N+](=O)[O-])c1 (stereo not drawn)	nt	1	nt	nt	nt	nt	nt	nt
Nc1cc2cccnc2cc1Cl	21	41*	nt	37*	44*	nt	5	1
CC1=CCC[C@@H]2[C@]3(CC/C(=C/CO)CO)CO[C@@]2(C1)[C@@H](O)C[C@H]3C	nt	-3	nt	nt	nt	nt	nt	nt
O=C(O)CCc1c(C(=O)O)[nH]c2ccccc12	2	1	-4	5	-4	-15	nt	nt
COc1cc(/C=C/c2ccc3c(Br)cc(Br)c(O)c3n2)ccc1O	6	39*	1	22	6	22	39*	20*
CSc1nc(SCC(=O)O)c2sc3nc(-c4ccccc4)c4c(c3c2n1)CCC4	-5	39*	nt	2	5	nt	63*	38*
O=C(NCC1CCCO1)c1ccc([N+](=O)[O-])s1 (stereo not drawn)	5	36*	10	12	4	2	1	1
O=C(Nc1cccnc1)c1ccc(N2CCOCC2)c([N+](=O)[O-])c1	0	0	nt	4	7	nt	nt	nt
CCOC(=O)c1cccc(S(=O)(=O)N2CCOCC2)c1	1	-3	1	7	-4	0	nt	nt
Cc1ccc(NC2=Nc3ccccc3N3C2=Nc2c(c(C)nn2-c2ccccc2)C3c2ccc(O)c(O)c2)cc1 (stereo not drawn)	-9	57*	nt	-13	-22	nt	63*	42*
CCOC(=O)[C@@]12CCCC3=C1N(CCC3)C(=O)[C@H]2CC(=O)NCCCN1CCCC1=O	nt	0	nt	nt	nt	nt	nt	nt
C[C@@H]1CN([C@@H](C)CO)C(=O)CCCn2cc(nn2)CO[C@H]1CN(C)C(=O)C1CC1	nt	-2	nt	nt	nt	nt	nt	nt
SMILES	PAFAH1B2 inh	rCAG binder	EBNA-1 inh	PAFAH1B3 FP inh	PAFAH2 FP inh	ZTA counter	rCAG bind conf	DNA CAG counter	others
COC(=O)[C@]12C[C@H](CC(=O)N3CCC(c4ccccc4)CC3)C(=O)N(CCc3ccc(OC)c(OC)c3)C1=C[C@H](C1CCCC1)O[C@@H]2C	nt	7	nt	nt	nt	nt	nt	nt
CCCCNC(=O)NS(=O)(=O)c1ccc(NC(=O)CSc2ncnc3scc(-c4ccc(C)cc4)c23)cc1	nt	77*	nt	nt	nt	nt	70*	32*	dCAG dye DR=i
O=c1[nH]n2c(=O)c3c([nH]c2c1N=Nc1cccc(Cl)c1)CCCC3	34*	75*	15	14	30*	7	85*	48*
COC(=O)C1CCN(C(=O)c2cc(-c3ccco3)nc3ccccc23)CC1	4	41*	nt	11	20	nt	28	15*
CCOC(=O)[C@]12CCC=C1N(Cc1cccc3ccccc13)C(=O)[C@H](CC(=O)N1CCN(C(=O)c3ccco3)CC1)C2	nt	11	nt	nt	nt	nt	nt	nt
COCc1cn(-c2cccc(-c3noc4c3C(=O)N(CC(=O)N3CCOCC3)CC4)c2)nn1	nt	0	nt	nt	nt	nt	nt	nt
CC(C)(C)c1ccc(S(=O)(=O)N2CCCC(C(=O)NCCN3CCC(Cc4ccccc4)CC3)C2)cc1 (stereo not drawn)	nt	3	nt	nt	nt	nt	nt	nt
Cc1cc(Br)cn2c(Cc3cccc(Cl)c3)c(-c3ccco3)nc12	nt	42*	nt	nt	nt	nt	18	5.2*
O=C(CSc1nnc(SCc2cccc3ccccc23)s1)Nc1ccc(S(=O)(=O)Nc2nccs2)cc1	nt	80*	nt	nt	nt	nt	77*	43*
Cc1cccc(NC(=O)n2ccc3ccc(-c4ccc5cc[nH]c5c4)cc32)c1	nt	32	nt	nt	nt	nt	nt	nt
CCCCNC(=O)c1onc(CSc2cccc3ccccc23)c1C(=O)O	19	62*	4	2	19	22	53*	14*	dCAG dye DR=i
CN(CC(=O)Nc1ccccc1Cl)C(=O)COC(=O)c1cccs1	2	-1	nt	10	1	nt	nt	nt
CCOC(=O)c1c(/N=C/c2cc([N+](=O)[O-])ccc2O)sc(C)c1C	2	65*	9	4	-4	-12	9	7.2*
CC1CCc2c(C(=O)Nc3cccc(-c4nn[nH]n4)c3)csc2C1 (stereo not drawn)	19	65*	1	1	8	-10	46*	13*
O=C1C=C[C@H]2CC[C@@H](O)[C@@H]1[C@@H]2Sc1ccccc1	nt	5	nt	nt	nt	nt	nt	nt
C=CCCC(=O)N(Cc1ccccc1)c1ccccc1C(=O)Nc1cc(OC)ccc1OC	nt	3	nt	nt	nt	nt	nt	nt
CCCNC(=O)C1CC(=O)N(c2ccc(OCc3ccc(F)cc3)cc2)C1 (stereo not drawn)	0	-4	0	-6	3	2	nt	nt

Source: PubChem (The Scripps Research Institute Molecular Screening Center)
